HT1080NT lethal – kills 2HG-producing HT-1080-NT fibrosarcoma cells; HT-1080-NT fibrosarcoma viability, CellTiter-Glo ATP luminescence, 48 h; Potency, µM (titrated, usually from 46.1 µM), actives largely listed as cytotoxic; actives 1.6% (n = 360,000);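 also: NT is the 2HG producing partner of a matched IDH1 knockdown line; nearly all actives have a fitted effect of over 55% in size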
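Viability of the 2HG-overproducing fibrosarcoma line after 48 hours of compound exposure at 37 degrees C was determined by luminescence with CellTiter-Glo, and concentration-effect curves were then fitted and categorized.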
IL-1B inflam inh – inhibitors of inflammasome signaling (IL-1 beta secretion); THP-1 LPS/ATP IL-1B secretion, AlphaLISA, 16 h; stronger effect = lower value; activity change, % at 57.5 µM; actives 4.7% (n = 360,000); AID 743279; in the data active = activity change below about -50%; inconclusive = mostly about -30% to -49%
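THP-1 cells pretreated 1 hr with compounds (up to 57.5 uM final), then stimulated with LPS (250 ng/mL final) plus ATP (1.25 mM final); secreted IL-1B measured by AlphaLISA after 16 hr, decreased signal indicating inhibition.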
HT1080 IDH1KD tx – toxicity to HT-1080 IDH1 knockdown cells (counter line); HT-1080 IDH1 knockdown viability, ATP luminescence, 48 h; Potency, µM (highest dose often 46.1 µM), actives largely listed as cytotoxic; actives 2% (n = 360,000); AID 686971
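In this qHTS, HT-1080 cells depleted of IDH1 are exposed for 48 h at 37 °C to compound titrations. Toxicity is scored from CellTiter-Glo luminescence, with DMSO as full viability and medium alone as none.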
KB-3-1 tox – kills parental KB-3-1 adenocarcinoma cells | Potency, µM (doses to about 46.1 µM), most hits filed as cytotoxic | KB-3-1 viability, CellTiter-Glo ATP luminescence, 72 h | actives 1.4% (n = 400,000); also: nearly all actives have a fitted effect of over 60% in size
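Using CellTiter-Glo luminescence, growth of non-resistant KB-3-1 adenocarcinoma cells is assessed 72 h after pin-tool compound addition at 37 °C. Normalized responses across the concentration series yield fitted curves.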
KB-V1 MDR tox – kills drug-selected multidrug resistant KB-V1 cells | Potency, µM (series often up to 46.1 µM), hits mostly cytotoxic | KB-V1 MDR cells viability, CellTiter-Glo, 72 h | actives 3.4% (n = 400,000) | AID 1347076; also: nearly all actives have a fitted effect of over 60% in size
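KB-V1 cells (P-gp-expressing MDR subline of KB-3-1) in phenol-red-free DMEM with 10% FBS were exposed to library compounds over a concentration series for 72 h at 37 degrees C. Viability read by CellTiter-Glo luminescence; concentration-effect curves fitted after normalization.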
A number is an active result; – = inactive; ? = inconclusive; · = not tested or not shown; ! = a repeat was not active; [ ] = remark or other dose. Most compounds without a hit are left out; they make up all but 8.8% or so of the library. Unless noted, calls follow the shape of the dose curve; as a rule, active = well fitted curve in the direction sought with a large enough effect; inconclusive = small, poorly fitted or top-dose-only effect, or another doubt; inactive = no such curve, though single readings can be large; an effect the other way counts as inactive or inconclusive.

SMILES	HT1080NT lethal	IL-1B inflam inh	HT1080 IDH1KD tx	KB-3-1 tox	KB-V1 MDR tox
Oc1ccc(CN2CCC(Cc3ccccc3)CC2)c2cccnc12	?	-53	5.8µM	23µM	?
O=C(CSc1nnc(-c2cccs2)n1Cc1ccccc1)NCc1ccc2c(c1)OCO2	–	-60.6	–	–	–
CN(c1ccccc1)S(=O)(=O)c1cccc(C(=O)NCCCN2CCCC2=O)c1	–	–	–	–	–
CC(=O)Nc1cccc(NC(=O)CCNC(=O)c2ccc(Cl)cc2)c1	–	–	–	–	–
CCOc1cc(CNc2ccc(O)cc2)cc(Br)c1OCc1ccccc1F	?	-63	?	–	–
C=CCn1c(CNC(=O)c2ccccc2F)nnc1SCC(=O)NC(C)c1ccccc1 (stereo not drawn)	–	–	–	–	–
COc1ccc(-c2ccc(-c3nc4ccc(C)cn4c3NC3CCCCC3)cc2OC)cc1	?	-55.1!	?	?	16.4µM!
CC1Oc2ccccc2N(CC(=O)N2CCCCCC2)C1=O (stereo not drawn)	–	–	–	–	–
c1ccc(-c2ccc(-c3nc(-c4cccnc4)no3)cc2)cc1	–	–	–	–	16.4µM
CCCC(O)(c1ccc(Br)cc1)C(CN1CCOCC1)c1ccc(Cl)cc1 (stereo not drawn)	?	-84.1	?	?	?
Cc1ccc2[nH]cc(C(=O)CN3CCN(C)CC3)c2c1	–	–	–	–	–
O=C(CCl)N(c1ccc(Cl)cc1)c1c[nH]c2ccccc12	7.3µM	-109	4.6µM	?	18µM
Cc1ccc(S(=O)(=O)N2C[C@H]3C(=O)C[C@@H](c4cccc(Cl)c4)N(S(=O)(=O)c4ccc(C)cc4)[C@H]3C[C@H]2c2ccc(Cl)cc2)cc1	–	–	–	–	–
O=C1[C@H]2[C@@H](c3ccc(F)cc3)N3C(=O)N(c4cccc(Cl)c4)C(=O)[C@@]3(Cc3ccc(Cl)cc3)[C@H]2C(=O)N1C1CCCCC1	–	–	–	–	–
CC(=O)Nc1ccc(Nc2ccc(S(=O)(=O)C(F)(F)F)cc2[N+](=O)[O-])cc1	–	-60	–	–	–
O=S(=O)(Nc1cccc2ccccc12)c1ccccc1	–	–	–	–	–
CCCNC(=O)c1ccc2nc(CCc3ccccc3)oc2c1	·	·	·	–	–
CCNC(=S)Nc1ccc(Cl)c(C(F)(F)F)c1	–	–	–	?	23.1µM
CCOC(=O)c1cc(C#N)c(N2CCN(C(=O)c3ccccc3)CC2)nc1C(F)(F)F	–	–	–	–	21µM
O=C(CN1CCCCCCC1)Nc1cccc(Cl)c1Cl	–	–	–	–	–
CC(C)c1ccc(NC(=O)CCNS(=O)(=O)c2cc(Br)cnc2N)cc1	–	–	?	?	?
Cc1cc2ccccc2n1CCNC(=O)C1CCCC1	–	–	–	–	18.4µM
CCc1cccc(C)c1NC(=O)CN1C(=O)c2c(c3ccccc3n2C)C1c1ccc(OC)cc1 (stereo not drawn)	·	·	·	–	–
O=C(Cn1cc[n+](CC(=O)c2ccc(Cl)cc2Cl)c1)c1ccc(Cl)cc1Cl	–	-82.2	–	?	–
CSc1cccc(NC(=O)/C=C/c2ccc(Cl)cc2)c1	?	-72.3	?	?	14.6µM
SMILES	HT1080NT lethal	IL-1B inflam inh	HT1080 IDH1KD tx	KB-3-1 tox	KB-V1 MDR tox
COc1ccc([N+](=O)[O-])cc1NC(=O)c1cncc(Br)c1	–	–	–	–	–
CSc1cccc(NC(=O)/C=C/c2ccccc2)c1	–	-63.1	?	–	–
NC(Cc1ccc(Cl)cc1)c1csc(NC(=O)Nc2ccccc2)n1 (stereo not drawn)	23.1µM	–	18.4µM	–	–
Cc1cccc(N2CCN(C(=O)c3ccnn3C)CC2)c1C	–	–	–	–	–
C[C@@H]1CN([C@H](C)CO)C(=O)c2c(c3ccccc3n2C)-c2ccccc2CO[C@@H]1CN(C)S(=O)(=O)c1cccs1	–	–	?	?	–
CCn1cc(C(=O)N2CCN(c3ccccc3F)CC2)c(=O)c2ccc(C)nc21	–	–	–	–	–
COc1ccc(-c2csc(NC(=S)NC(=O)/C=C/c3ccco3)n2)cc1Br	3.7µM	·	2.6µM	5.2µM	4.1µM
CC(C)NS(=O)(=O)c1ccc(OCC(=O)Nc2ccccc2F)cc1	–	–	–	–	–
CCN(Cc1ccc2c(c1)OCO2)C(=O)/C=C/c1cccc(Br)c1	–	–	–	?	–
c1ccc2c(c1)CCc1ccccc1C2=C1CCNCC1	–	-66.0	–	?	?
CSCCC(C)N1CCC(Oc2ccc(C(=O)NCc3ccccn3)cc2)CC1 (stereo not drawn)	–	–	–	–	–
Cc1c(P(=S)(c2ccccc2)c2ccccc2)[n+]2ccccc2n1C/C=C/c1ccccc1	·	·	·	10.3µM	–
O=C(NC1CCCCCC1)C1CCN(C(=O)N2CCOc3ccccc32)CC1	·	·	·	–	–
Cc1sc2ncnc(N3CCN(Cc4ccccc4)CC3)c2c1-c1ccccc1	–	-56	–	?	10µM
O=C(Nc1cccc(Cl)c1)c1ccc(NCCCN2CCOCC2)c([N+](=O)[O-])c1	?	-51	?	–	?
CC1CN(S(=O)(=O)c2cccc(C(=O)N3CCC(C(N)=O)CC3)c2)CC(C)O1 (stereo not drawn)	–	–	–	–	–
Cn1cnnc1Sc1ccc(/C=C/C(=O)c2ccc(O)cc2)cc1[N+](=O)[O-]	18µM	-101	18µM	?	–
CC(NC(=O)CCC(=O)c1ccccc1)c1ccc(F)cc1 (stereo not drawn)	–	–	–	–	–
O=C(/C=C/c1ccc(Cl)cc1)N1CCN(c2c(Cl)cccc2[N+](=O)[O-])CC1	–	-76	–	–	–
Cn1cc(C(=O)NCc2ccccc2)c(=O)c2cc(S(=O)(=O)N3CCOCC3)ccc21	·	·	·	–	–
Cc1ccc(CNc2ncnc3c2c(-c2ccccc2)cn3-c2ccccc2)cc1	·	·	·	–	–
CCC(C)NC(=O)c1c(N)n(/N=C/c2cccnc2)c2nc3ccccc3nc12 (stereo not drawn)	?	-59	?	?	?
O=C(/C=C/c1cccs1)Nc1cccc(NC(=O)/C=C/c2cccs2)n1	–	–	–	23µM	23µM
COc1ccc(OCC(O)CNC(=O)c2ccc(Br)cc2)cc1 (stereo not drawn)	–	–	–	–	4.11µM
OCC1(Cc2cccc(C(F)(F)F)c2)CCN(Cc2cc3ccccc3o2)CC1	21µM	-136	18µM	?	?
COc1ccc(N(Cc2ccccc2)S(=O)(=O)c2cc(C(=O)O)ccc2Cl)cc1	–	–	–	–	–
COc1cc2[nH]c(=S)nc(NCC3CCCO3)c2cc1OC (stereo not drawn)	–	–	–	–	–
COc1ccc(CNCc2cccc(Oc3ccccc3)c2)cc1	–	-80	?	–	?
